Experimental data: PubChem BioAssay AID588458 (Sanford-Burnham Center for Chemical Genomics, 2011)
Among all 360,000 compounds or so, about 3,000 (0.83%) were called active. Cut-off read from the data, not from the text of the source: active = inhibition above about 50%; inactive = the rest. For the sample, actives were picked, then their nearest neighbours and some compounds at random.

molecular target: DNA (cytosine-5)-methyltransferase 1 (Homo sapiens) (UniProt P26358); experiment: human DNMT1 methyltransferase inhibitors, primary screen, biochemical, molecular beacon, fluorescence, HinP1I cleavage, uHTS (AID 588458); settings: at 10 µM, stronger effect = higher value
Sequence (P26358 504-1616 limits assumed): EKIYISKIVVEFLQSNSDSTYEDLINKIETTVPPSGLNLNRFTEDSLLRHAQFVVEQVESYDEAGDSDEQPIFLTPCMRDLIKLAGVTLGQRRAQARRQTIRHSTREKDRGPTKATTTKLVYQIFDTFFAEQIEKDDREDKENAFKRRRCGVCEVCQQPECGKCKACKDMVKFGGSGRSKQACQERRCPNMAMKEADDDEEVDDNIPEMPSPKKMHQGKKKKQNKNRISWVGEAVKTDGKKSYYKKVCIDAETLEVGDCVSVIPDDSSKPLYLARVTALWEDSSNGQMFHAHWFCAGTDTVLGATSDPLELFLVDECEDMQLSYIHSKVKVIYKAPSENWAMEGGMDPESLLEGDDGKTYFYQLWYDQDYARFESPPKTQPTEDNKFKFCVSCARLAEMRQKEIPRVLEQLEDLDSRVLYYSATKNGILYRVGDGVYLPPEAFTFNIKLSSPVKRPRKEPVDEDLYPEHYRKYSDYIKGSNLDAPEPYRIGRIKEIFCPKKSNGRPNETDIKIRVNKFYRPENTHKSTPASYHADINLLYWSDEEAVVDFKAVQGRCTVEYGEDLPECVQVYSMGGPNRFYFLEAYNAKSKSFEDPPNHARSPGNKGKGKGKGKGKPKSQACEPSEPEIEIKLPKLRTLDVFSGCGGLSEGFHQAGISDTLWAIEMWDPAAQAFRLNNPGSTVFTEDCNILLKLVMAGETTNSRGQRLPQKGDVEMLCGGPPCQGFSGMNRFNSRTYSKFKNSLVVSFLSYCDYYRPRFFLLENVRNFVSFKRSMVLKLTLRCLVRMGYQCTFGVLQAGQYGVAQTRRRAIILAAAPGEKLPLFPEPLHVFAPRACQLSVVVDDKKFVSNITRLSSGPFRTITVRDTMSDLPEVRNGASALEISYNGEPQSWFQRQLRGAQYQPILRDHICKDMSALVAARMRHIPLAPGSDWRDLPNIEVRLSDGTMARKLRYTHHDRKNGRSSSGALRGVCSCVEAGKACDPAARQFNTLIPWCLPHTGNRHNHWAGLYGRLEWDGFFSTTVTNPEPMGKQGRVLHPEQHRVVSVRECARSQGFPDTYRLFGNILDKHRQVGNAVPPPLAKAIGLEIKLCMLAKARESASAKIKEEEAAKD

Inhibition (reported as % activation of signal), inactive:
COc1cc(/C(=C/c2ccccc2)c2ccccc2)c2c(c1)oc1ccccc12 10.2%
O=C(Nc1cccc2cccnc12)c1ccc2sc([C@H]3C[C@H](O)[C@@H](CO)O3)nc2c1 -5.28%
CCc1ccc(NC(=O)CS(=O)CC(=O)N2CCN(c3ccccc3F)CC2)cc1 (centres undefined) 1.59%
COc1ccc2[nH]c3nc(SCC(=O)NC4CC4)nnc3c2c1 2.16%
CCOc1cc(C(=O)Nc2c(C)ccc3nsnc23)cc(OCC)c1OCC 1.78%
CCC(C)(C)NC(=O)CN(C(=O)CCC(=O)Nc1cc(C)ccn1)c1ccc2c(c1)OCCO2 -0.26%
CC1CCC(C(C)C)C(=O)/C1=C\c1ccc(NC(=O)CCC(=O)O)cc1 (centres undefined) 0.83%
COc1ccc(S(=O)(=O)N2CCC(C(=O)NCCC(=O)NCCc3cccc(F)c3)CC2)cc1 2%
CC(Sc1cccc[n+]1[O-])C(=O)Nc1cccc(S(=O)(=O)N2CCOCC2)c1 (centres undefined) 1.02%
CC(C)(C)OC(=O)C[C@@H]1C/C=C\C[C@@H](CC(=O)N[C@@H](CO)Cc2ccccc2)C(=O)N2CCC[C@H]2COC1=O 1.28%
Nc1nnn(CC(=O)N/N=C/c2ccccc2)n1 0.13%
O=C(c1ccc(F)cc1)c1cn(Cc2ccc(F)cc2)c2cc3c(cc2c1=O)OCCO3 -8.26%
COc1ccccc1N(CC(=O)Nc1ccc(C(F)(F)F)cc1)S(C)(=O)=O 7.89%
COc1ccc(-c2ccc3c(c2)[C@@H]2C[C@H](N(C)S(=O)(=O)c4ccccc4)[C@H]([C@H](C)O)C(=O)N2CC3)cc1 -4.42%
CCOc1ccc(-n2cnnn2)cc1S(=O)(=O)N1CCC(C)CC1C (centres undefined) 4.44%
O=C(COC(=O)/C=C/c1cccc(Cl)c1)NCCc1ccccc1 -1.37%
COc1ccccc1CCNC(=O)C1CCN(C(=O)/C=C/c2ccccc2)CC1 -0.55%
COc1cccc(CC2(CO)CCCN(Cc3ccc(OC(F)F)cc3)C2)c1 (centres undefined) 1.47%
O=C(COC(=O)c1ccccc1O)NCc1ccco1 50%
CC/C=C/C(=O)N1CC2(CC(c3cccc(NC(=O)CC)c3)=NO2)C[C@H]1C(N)=O (some centres undefined) 5.63%
CCN(CC(=O)Nc1ccc(OC)cc1)C(=O)c1ccc(=O)n(Cc2ccccc2)n1 4.56%
O=C(Nc1nccs1)C1CCN(S(=O)(=O)c2ccc(Cl)c(C(F)(F)F)c2)CC1 -0.42%
CCN(C(=O)CSc1nc2ccccc2n1CC)C1CCS(=O)(=O)C1 (centres undefined) 0.17%
CCOC(=O)c1sc(N(Cc2ccccc2)C(=O)CN2C(=O)CN(C)C2=O)nc1C -3.6%
COC(=O)c1ccccc1NC(=O)C1(S(=O)(=O)c2ccc(Cl)cc2)CC1 -0.08%
CCNC(=O)C1CCCN(C(=O)c2ccc(OC)cc2OC)CC1 (centres undefined) -0.58%
CCCCc1ccc(S(=O)(=O)NC(=O)C2(C)CCN2C(=O)c2ccccc2)cc1 (centres undefined) -0.05%
CN(Cc1ccccc1)C(=O)CCC1CCN(C(=O)c2ccco2)CC1 0.12%
CC1CCN(C(=O)CCc2nnc3ccc(NCc4ccco4)nn23)CC1 -2.17%
CCOc1ccccc1-n1c(SCC(=O)N2CCCC2)nnc1-c1ccoc1C 7.56%
O=C(Nc1cccc(F)c1)c1coc(=O)c(Br)c1 -1.29%
CCc1cc(CNC(=O)CC2C(=O)NCCN2Cc2ccccc2C(F)(F)F)on1 (centres undefined) -2.03%
CC(C)Cc1nc(Cl)c(C#N)c2c1CCC2 3.27%
Cc1c(C(=O)N(Cc2ccccc2)Cc2cccnc2)cnn1-c1ccc(F)cc1 0.01%
CCOC(=O)c1c(C)[nH]c(C)c1C(=O)CSc1nc(N)cc(N)n1 -17.2%
CCOC(=O)C1(Cc2ccc(Cl)cc2)CCN(C(=O)C2=NNC(=O)CC2)CC1 -1.13%
Cc1cc(=O)oc2cc(OCC(=O)Nc3nnc(C4CC4)s3)ccc12 -3.06%
NC(=O)COC(=O)c1ccc2c(c1)C(=O)N(Cc1ccco1)C2=O 1.59%
CCOC(=O)c1c(-c2cccc(N)c2)cn2ccccc12 2.56%
CC(C)(C)c1ccccc1NC(=O)CN1C(=O)NC2(CCCC2)C1=O 1.67%
CC(C)c1cc(C(=O)N/N=C/c2ccoc2)c(O)c(C(C)C)c1 13.8%
Cn1c(Nc2ccc(F)cc2)nc2cc(-c3ccsc3)sc2c1=O 1.88%
Cn1cc(C2OC(=O)c3ccccc32)c2ccccc21 (centres undefined) 1.23%
COCCNC(=O)CN(Cc1ccco1)C(=O)CCC(=O)Nc1nccs1 0.73%
O=C(NCc1ccco1)c1cnn2c(C(F)(F)F)cc(-c3ccco3)nc12 -0.51%
COc1cc(CC(=O)N2CCC(n3nccc3NC(=O)C3CC3)CC2)cc(OC)c1OC 0.88%
O=C(CN1C(=O)/C(=C\c2ccccc2F)SC1=S)Nc1nc2ccccc2s1 -44.4%
CC(C)n1ncc2c(C(=O)N3CCN(Cc4cccs4)CC3)cc(C3CC3)nc21 2.36%

Inhibition (reported as % activation of signal), active:
Cc1ccc(Cc2cncc(O)c2)cc1S(=O)(=O)O 50.3%
CC(Oc1ccccc1)C(=O)Nc1oc(-c2ccco2)c(-c2ccco2)c1C#N (centres undefined) 63.1%
Cc1ccc(O)c(/C=N/NC(=O)COc2ccc3c(C)cc(=O)oc3c2)c1 59.9%
CCc1ccc(NC(=O)CS(=O)CC(=O)NCCCc2ccccc2)cc1 (centres undefined) 58.9%
Cc1nn(C)cc1N1C(=O)c2cccc3c(N)ccc(c23)C1=O 65%
Cc1nnc(N/N=C/c2cccs2)[nH]c1=O 56%
CN(Cc1nc2ccc(F)cc2[nH]1)Cc1nc(CC2CC2)no1 52.1%
CC(=O)c1ccc(NC(=O)c2ccc3c(Cl)c4c(nc3c2)CCCC4)cc1 76.2%
Cc1ccccc1NC(=O)CN1C(=O)N/C(=C\c2cccn2-c2cccc(C(=O)O)c2)C1=O 92.6%
O=C(c1cccs1)N1CCC(c2nc3ccccc3s2)CC1 73.8%
CC1(C)Cc2nc3sc4c(SCC(=O)NC(c5ccccc5)c5ccccc5)ncnc4c3cc2CO1 50%
